Measured values taken from article PMC10726135, “HNF4α isoforms regulate the circadian balance between carbohydrate and lipid metabolism in the liver”.
In all, about 18,000 sequences were measured (“log2 normalized intensity”: median about 0.36, highest 2% from about 7.3 on). This is one part of a sample in which the highest values are shown more often than they occur.

Target: T1, HNF4alpha8 (COS-7 nuclear extract) (Homo sapiens, UniProt P41235-5 1-452)
T1 sequence: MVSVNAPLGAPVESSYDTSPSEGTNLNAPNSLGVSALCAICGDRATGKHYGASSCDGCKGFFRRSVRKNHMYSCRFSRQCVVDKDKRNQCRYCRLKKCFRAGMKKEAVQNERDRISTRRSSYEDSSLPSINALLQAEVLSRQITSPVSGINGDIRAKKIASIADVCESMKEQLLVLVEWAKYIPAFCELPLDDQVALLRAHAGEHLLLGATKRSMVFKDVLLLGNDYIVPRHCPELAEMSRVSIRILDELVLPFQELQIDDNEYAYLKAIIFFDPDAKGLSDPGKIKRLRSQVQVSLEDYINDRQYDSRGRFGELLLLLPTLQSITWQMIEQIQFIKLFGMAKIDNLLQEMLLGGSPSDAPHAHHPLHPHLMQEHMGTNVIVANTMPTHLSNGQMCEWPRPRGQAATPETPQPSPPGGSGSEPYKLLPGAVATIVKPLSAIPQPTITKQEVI
Experiment: protein-binding microarray; COS-7 nuclear extract on double-stranded Agilent 4x180k PBM; binding buffer, salt, pH and temperature not given in the material; high values mean tight binding
Conditions: chain copies: 2; label: 3' end of strand 1 on the slide; dsDNA, one strand shown
Outline: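 The binding signal is Agilent software's gProcessedSignal after background correction and normalization. Arrays were a custom Agilent SurePrint G3 4x180k design of double-stranded ~60-nt oligonucleotides with ~44,000 test sequences in quadruplicate, probed with nuclear extracts of COS-7 cells transiently expressing a human HNF4α isoform. Scans were made at 2-µm resolution on an Agilent G2565CA scanner.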

Sequence	binding signal
ATTGCCGACCTCATGAGTAGAGAGCAATCAGCCTAGGGAGATTAGAGTATCGGTCGA	-0.943 log2 normalized intensity
TGAAGCGACCCCTCGAGGCAACCTTTGACCGCCTAGGGAGATTAGAGTATCGGTCGA	9.25 log2 normalized intensity
ATGTTAGTCTTGAGTCCCAAAGTCCAAAGGGCCTAGGGAGATTAGAGTATCGGTCGA	6.25 log2 normalized intensity
GATTTTCAGGTTCCCCAGTGAGGATGTGTGGCCTAGGGAGATTAGAGTATCGGTCGA	1.53 log2 normalized intensity
GTTGGTTTCTGGGATTTGTACAAGTGATTGGCCTAGGGAGATTAGAGTATCGGTCGA	1.63 log2 normalized intensity
TGGGCCCACAGATGATCAAAGGTCAGTCTTGCCTAGGGAGATTAGAGTATCGGTCGA	7.25 log2 normalized intensity
ACCAGACTACCTCTTTAGGCTGGACTCTGAGCCTAGGGAGATTAGAGTATCGGTCGA	4.7 log2 normalized intensity
ACCCACCCACCTATGTCCTTATCCTCATTGGCCTAGGGAGATTAGAGTATCGGTCGA	0.831 log2 normalized intensity
AACCCCTTTTCAATTCCTTATCTCGTTCTGGCCTAGGGAGATTAGAGTATCGGTCGA	0.721 log2 normalized intensity
GCTGGGTCAAAGTGTATGCATATTTTAAGTGCCTAGGGAGATTAGAGTATCGGTCGA	2.27 log2 normalized intensity
TGGCATCCCTGTGGTATTTGCTCTGTCATCGCCTAGGGAGATTAGAGTATCGGTCGA	1.39 log2 normalized intensity
TGATCCATTCTACCCCTGTGGTTGACCTTTGCCTAGGGAGATTAGAGTATCGGTCGA	8.51 log2 normalized intensity
TGACCTTTGTCCTGGCACAACTGGATGGTGGCCTAGGGAGATTAGAGTATCGGTCGA	5.2 log2 normalized intensity
TCACTGTAACCTTTGCCCCCCAAGTTGAAGGCCTAGGGAGATTAGAGTATCGGTCGA	7.68 log2 normalized intensity
TCAGGCCATTTCACCTTTGCCCTGTCAGTCGCCTAGGGAGATTAGAGTATCGGTCGA	6.79 log2 normalized intensity
TGGTGCTATGTCCCTGACTGTGTGGCTTGCGCCTAGGGAGATTAGAGTATCGGTCGA	0.908 log2 normalized intensity
CACAAACATACAACCATCAAAGGTCACTTTGCCTAGGGAGATTAGAGTATCGGTCGA	4.93 log2 normalized intensity
GGGTCAGAACCTGCCCATGACCTTTGGACTGCCTAGGGAGATTAGAGTATCGGTCGA	10.8 log2 normalized intensity
CCTCTGTCTCTCAGGCACAGCTCGACCTTTGCCTAGGGAGATTAGAGTATCGGTCGA	6.7 log2 normalized intensity
AAAGATTGCAGCAAGGAATTCAACCCTTGTGCCTAGGGAGATTAGAGTATCGGTCGA	2.23 log2 normalized intensity
CTATCTCAGATAGCTTTAGCCGGACTTTGTGCCTAGGGAGATTAGAGTATCGGTCGA	5.85 log2 normalized intensity
GCAAGCTTGACCTTTGATCCAGGCTCAGTGGCCTAGGGAGATTAGAGTATCGGTCGA	8.22 log2 normalized intensity
TTTGGAATTCCCTGCAAGGACAAAGGTCATGCCTAGGGAGATTAGAGTATCGGTCGA	7.71 log2 normalized intensity
CCCATCCCAGAGGTCAAACTATCTGAGGTGGCCTAGGGAGATTAGAGTATCGGTCGA	1.93 log2 normalized intensity

Sequence	binding signal
ATGTGGTATTAACATGTAAATATGACCTTTGCCTAGGGAGATTAGAGTATCGGTCGA	8.01 log2 normalized intensity
CGCTCCCCGACCTCCTGCTGCAGCTCTGGGGCCTAGGGAGATTAGAGTATCGGTCGA	-0.577 log2 normalized intensity
ATTTTGGACTTTGTGCAAATGGAAAATTGTGCCTAGGGAGATTAGAGTATCGGTCGA	3.52 log2 normalized intensity
ATCTGTATCAGCCTGTGACAAAGTCCATCTGCCTAGGGAGATTAGAGTATCGGTCGA	5.65 log2 normalized intensity
GCGGCATTCCTGTCAAAATCTGATCTTTCCGCCTAGGGAGATTAGAGTATCGGTCGA	1.47 log2 normalized intensity
CAAATAACATTCCTAACATTCTTCCTCACAGCCTAGGGAGATTAGAGTATCGGTCGA	-0.982 log2 normalized intensity
GACCATGTGATGTGAAGAGTGTGGACTTTCGCCTAGGGAGATTAGAGTATCGGTCGA	4.87 log2 normalized intensity
GTTGGACTTTGGACCTTTGTGTGTGTGTGTGCCTAGGGAGATTAGAGTATCGGTCGA	8.31 log2 normalized intensity
CCTAAACCTGCAAACCTTTGACCTTTCCATGCCTAGGGAGATTAGAGTATCGGTCGA	6.22 log2 normalized intensity
GGATTATGGAGATGGAGATGGCCTGGAGGTGCCTAGGGAGATTAGAGTATCGGTCGA	0.909 log2 normalized intensity
CTTTTCTGCTTTTGGAATTTGACCTCATTTGCCTAGGGAGATTAGAGTATCGGTCGA	7.55 log2 normalized intensity
AGACCTTTGACATCACCTAACTTGTGGCTGGCCTAGGGAGATTAGAGTATCGGTCGA	1.49 log2 normalized intensity
GTATGTTCTTAAGATAAGGACTGTTGGACCGCCTAGGGAGATTAGAGTATCGGTCGA	4.24 log2 normalized intensity
TGACCTTTGCTCCAGTTCCCAATAATTTCCGCCTAGGGAGATTAGAGTATCGGTCGA	5.13 log2 normalized intensity
TGATCCAGGGCAAAGGTCATAATTTGATCCGCCTAGGGAGATTAGAGTATCGGTCGA	6.94 log2 normalized intensity
TGGACCATTGCTGACCTTGCCTCTGTGCTCGCCTAGGGAGATTAGAGTATCGGTCGA	1.8 log2 normalized intensity
CCCTGCCACTCTTTTTTAGACTTTGACCTCGCCTAGGGAGATTAGAGTATCGGTCGA	10.2 log2 normalized intensity
GGGACTAGCCTTATCTCAGATGAGACTTTGGCCTAGGGAGATTAGAGTATCGGTCGA	2.03 log2 normalized intensity
ACCAACCTGTCCAAAGGTCATCTGTCACTCGCCTAGGGAGATTAGAGTATCGGTCGA	6.36 log2 normalized intensity
GACCTCATGTAGTCACATACCTATGCAAACGCCTAGGGAGATTAGAGTATCGGTCGA	1.02 log2 normalized intensity
TGTTTATCAGAGCAAAGTTCAATTTCCAACGCCTAGGGAGATTAGAGTATCGGTCGA	4.31 log2 normalized intensity
TCTTCAGGCTGGGGCCCCATCGACCTTTGCGCCTAGGGAGATTAGAGTATCGGTCGA	7.4 log2 normalized intensity
ACAGCACTTAGGGTTCAAAGGTTGTTGAGCGCCTAGGGAGATTAGAGTATCGGTCGA	6.67 log2 normalized intensity
